From PubChem BioAssay (NCATS)
Where “and” joins values, the source holds several entries; their conditions need not be identical. Equal entries are not always repeated. Results filed as inconclusive are left out. Calls of active or inactive are those of the source. Unless noted, calls follow the shape of the dose curve; as a rule, active = well fitted curve in the direction sought with a large enough effect; inconclusive = small, poorly fitted or top-dose-only effect, or another doubt; inactive = no such curve, though single readings can be large; an effect the other way counts as inactive or inconclusive.

Molecular target: Cytochrome P450 2C9 (Homo sapiens) (UniProt P11712)
Test: qHTS Assay for Inhibitors and Substrates of Cytochrome P450 2C9 (AID 883); also: nearly all actives have a fitted effect of over 60% in size; also: potency is read from the fitted curve at half-maximal effect; as to activity change, negative = inhibition: % is scaled to controls: 0 for no effect and ±100 for the full control effect
Conditions: recombinant CYP2C9, luciferin-H luminescence, 60 min; series mostly up to 57.1 µM; activity change, negative = inhibition: at the top concentration
Summary of the method: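 Turnover of Luciferin-H (100uM, KM) by 10nM human CYP2C9 was measured over 60 min at 37C with NADPH regeneration; inhibitors and some substrates reduce luminescence. Data normalized to sulphaphenazole 57uM.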

Cytochrome P450 2C9 (Homo sapiens), sequence (P11712 whole entry, looked up): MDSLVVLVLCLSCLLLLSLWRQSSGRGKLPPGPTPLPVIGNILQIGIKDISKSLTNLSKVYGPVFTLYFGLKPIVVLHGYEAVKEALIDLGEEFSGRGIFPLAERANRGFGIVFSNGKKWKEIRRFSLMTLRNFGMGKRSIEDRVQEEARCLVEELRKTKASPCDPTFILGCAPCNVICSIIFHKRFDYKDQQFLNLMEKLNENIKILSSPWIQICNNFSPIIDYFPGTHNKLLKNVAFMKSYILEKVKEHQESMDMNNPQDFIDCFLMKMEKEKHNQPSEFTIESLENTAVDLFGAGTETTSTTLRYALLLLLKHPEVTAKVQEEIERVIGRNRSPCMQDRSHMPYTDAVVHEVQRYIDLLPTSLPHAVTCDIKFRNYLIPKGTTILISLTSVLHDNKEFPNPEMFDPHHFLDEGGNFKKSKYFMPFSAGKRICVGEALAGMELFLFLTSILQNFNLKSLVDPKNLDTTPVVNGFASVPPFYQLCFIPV

| SMILES | Potency | activity change, negative = inhibition |
| --- | --- | --- |
| CN(C)CCC(=O)[C@@]1(O)CC[C@H]2[C@H]3CC=C4C[C@@H](O)CC[C@]4(C)[C@H]3CC[C@]21C | 2.51 µM (active) | – |
| CC(=O)c1c(O)c(C)c(O)c2c1OC1=CC(=O)[C@H](C(C)=O)C(=O)[C@]12C | 0.0126 µM (active) | – |
| C[C@H](Br)C(=O)c1ccc2cc(Br)c3ccccc3c2c1 | – | 58.8% [at 11.4 µM] (inactive) |

Molecular target: Tumor susceptibility gene 101 protein (Homo sapiens) (UniProt Q99816)
Test: qHTS Assay for Iinhibitors of HIV-1 Budding by Blocking the Interaction of PTAP/TSG101: Hit Validation (AID 651600); also: nearly all actives have a fitted effect of over 70% in size; also: potency is read from the fitted curve at half-maximal effect; as to activity change, negative = inhibition: % is scaled to controls: 0 for no effect and ±100 for the full control effect
Conditions: PTAP peptide/TSG101 UEV interaction, biochemical assay; series mostly up to 57.5 µM; activity change, negative = inhibition: at the top concentration
Summary of the method: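 Tsg101 binding domain 10 uM + FITC-PTAP peptide 50 nM (final), 10 mM HEPES pH 7.5/0.15 M NaCl/0.01% Tween 20/3 mM EDTA/0.1 mM TCEP; 20 min RT; FP read, FITC filters.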

Tumor susceptibility gene 101 protein (Homo sapiens), sequence (Q99816 whole entry, looked up): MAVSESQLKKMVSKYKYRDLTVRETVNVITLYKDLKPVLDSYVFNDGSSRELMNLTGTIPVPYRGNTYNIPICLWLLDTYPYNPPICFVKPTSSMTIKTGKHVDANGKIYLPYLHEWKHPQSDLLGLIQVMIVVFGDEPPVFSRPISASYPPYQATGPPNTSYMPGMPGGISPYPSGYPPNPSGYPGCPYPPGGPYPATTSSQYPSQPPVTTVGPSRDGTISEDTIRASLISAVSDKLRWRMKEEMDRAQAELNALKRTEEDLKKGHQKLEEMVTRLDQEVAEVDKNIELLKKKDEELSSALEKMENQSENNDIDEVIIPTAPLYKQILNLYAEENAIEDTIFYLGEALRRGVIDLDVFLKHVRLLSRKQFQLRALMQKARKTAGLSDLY

| SMILES | activity change, negative = inhibition | Potency |
| --- | --- | --- |
| N#CCN1CCN(c2ccc(C(F)(F)F)cc2)CC1 | 2.83% (inactive) | – |
| CCOC(=O)c1c(/N=C/c2c(O)n(-c3ccccc3F)c(=S)[nH]c2=O)sc2c1CCCC2 | – | 16.3 µM (active) |
| Nc1ccc2c3c(cccc13)-c1ccccc1-2 | – | 9.19 µM (active) |

Tested on: not listed separately
Test: qHTS assay for small molecule agonists of the antioxidant response element (ARE) signaling pathway (AID 651741; active = well fitted activation curve with a large enough effect in the signal ratio; the % refers to the signal ratio; also: potency is read from the fitted curve at half-maximal effect; as to activation: % of control where 0% means no effect)
Conditions: HepG2 ARE-bla reporter, beta-lactamase FRET ratio, 16 h; series mostly up to 96 µM; activation: at the top concentration
Summary of the method: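 Quantitative HTS in HepG2 cells stably expressing an ARE-beta-lactamase reporter; 16 h compound exposure at 37 C, followed by 2 h room-temperature incubation with LiveBLAzer B/G FRET substrate and fluorescence measurement.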

| SMILES | activation | Potency |
| --- | --- | --- |
| O=C(O)CN(CCN(CC(=O)O)CC(=O)O)CC(=O)O | 6.41% (inactive) | – |
| [Cl][Sn]([c]1ccccc1)([c]1ccccc1)[c]1ccccc1 | – | 486 nM (active) |
| S=C([S-])NCCNC(=S)[S-].[Mn+2] | – | 30.6 µM (active) and 27.3 µM (active) |
| c1ccc2cc3c(ccc4ccccc43)cc2c1 | – | 12200 nM (active) |

Tested on: not listed separately
Test: qHTS assay for environmental chemicals that activate the Aryl hydrocarbon Receptor (AhR) signaling pathway (AID 651777); also: nearly all actives have a fitted effect of over 15% in size; also: potency is read from the fitted curve at half-maximal effect; as to activation: % of control where 0% means no effect
Conditions: 1A2-DRE human hepatoma cells, luciferase, 24 h; activation: active compounds read high
Summary of the method: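 Luminescence (One-Glo, 30 min, room temperature) reports AhR-driven luciferase in stably transfected human hepatoma cells bearing DRE and CYP1A2 promoter. Cells (1,200/well) were treated with compound for 24 hr at 37 C in qHTS format.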

| SMILES | activation | Potency |
| --- | --- | --- |
| [Cl][Sn]([c]1ccccc1)([c]1ccccc1)[c]1ccccc1 | -11.4% (inactive) | – |
| CCC[CH2][Sn]([CH2]CCC)([CH2]CCC)[O]C(=O)c1ccccc1 | -10.5% (inactive) | – |
| Cc1c2ccccc2c(C)c2c1ccc1ccccc12 | – | 25.1 µM (active) |
| CC[C@H](C)[C@H]1O[C@]2(C=C[C@@H]1C)C[C@@H]1C[C@@H](C/C=C(\C)[C@@H](O[C@H]3C[C@H](OC)[C@@H](O[C@H]4C[C@H](OC)[C@@H](NC)[C@H](C)O4)[C@H](C)O3)[C@@H](C)/C=C/C=C3\CO[C@@H]4[C@H](O)C(C)=C[C@@H](C(=O)O1)[C@]34O)O2 | -12% (inactive) | – |
| c1ccc2cc3c(ccc4ccccc43)cc2c1 | – | 22.4 µM (active) |

Molecular target: Peroxisome proliferator-activated receptor alpha (Homo sapiens) (UniProt Q07869)
Test: qHTS assay for small molecule agonists of the peroxisome proliferator-activated receptor alpha (PPARalpha) signaling pathway (AID 651778); also: % of control where 0% means no effect
Conditions: PathHunter PPARalpha complementation, chemiluminescence, 6 h; max response: active compounds read high
Summary of the method: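 Chemiluminescence from complemented enzyme reported PPARalpha activation in cells after 6 hr of compound treatment at 37 C. The detection reagent was incubated for 60 min at room temperature, and compounds were scored as agonists.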

Peroxisome proliferator-activated receptor alpha (Homo sapiens), sequence (Q07869 whole entry, looked up): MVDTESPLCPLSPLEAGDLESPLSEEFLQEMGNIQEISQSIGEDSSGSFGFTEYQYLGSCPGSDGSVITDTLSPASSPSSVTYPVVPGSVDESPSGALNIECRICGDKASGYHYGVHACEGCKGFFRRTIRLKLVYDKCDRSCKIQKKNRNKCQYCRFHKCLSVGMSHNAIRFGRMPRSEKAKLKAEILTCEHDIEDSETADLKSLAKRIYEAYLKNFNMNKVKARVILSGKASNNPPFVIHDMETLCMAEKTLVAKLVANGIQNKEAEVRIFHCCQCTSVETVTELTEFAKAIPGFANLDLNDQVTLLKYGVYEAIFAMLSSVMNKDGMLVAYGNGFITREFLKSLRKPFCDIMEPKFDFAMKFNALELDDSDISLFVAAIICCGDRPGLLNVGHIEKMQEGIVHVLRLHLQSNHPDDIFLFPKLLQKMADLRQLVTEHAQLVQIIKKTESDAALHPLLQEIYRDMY

| SMILES | max response |
| --- | --- |
| [Cl][Sn]([c]1ccccc1)([c]1ccccc1)[c]1ccccc1 | -6.19% (inactive) |
| CCC[CH2][Sn]([CH2]CCC)([CH2]CCC)[O]C(=O)c1ccccc1 | -0.767% (inactive) |
| CC[C@H](C)[C@H]1O[C@]2(C=C[C@@H]1C)C[C@@H]1C[C@@H](C/C=C(\C)[C@@H](O[C@H]3C[C@H](OC)[C@@H](O[C@H]4C[C@H](OC)[C@@H](NC)[C@H](C)O4)[C@H](C)O3)[C@@H](C)/C=C/C=C3\CO[C@@H]4[C@H](O)C(C)=C[C@@H](C(=O)O1)[C@]34O)O2 | 4.77% (inactive) |
